Rows were chosen to be rich in hits. Some 2.8% of all compounds tested hit in one or more screens of this group.
IP6K1 inh = Primary qHTS assay for small molecule inhibitors of Inositol hexaphosphate kinase 1 (IP6K1); IP6K1 kinase, ADP-Glo luminescence, 2 h; hits give low values; activity change, % (series mostly up to about 58 µM); 140,000 compounds, 0.81% hits; AID 1645851, 2021; in the data active means activity change below about -25%; further: on the % scale 0 is the no-effect control and ±100 the full control effect
Target sequence (Q92551 whole entry, looked up): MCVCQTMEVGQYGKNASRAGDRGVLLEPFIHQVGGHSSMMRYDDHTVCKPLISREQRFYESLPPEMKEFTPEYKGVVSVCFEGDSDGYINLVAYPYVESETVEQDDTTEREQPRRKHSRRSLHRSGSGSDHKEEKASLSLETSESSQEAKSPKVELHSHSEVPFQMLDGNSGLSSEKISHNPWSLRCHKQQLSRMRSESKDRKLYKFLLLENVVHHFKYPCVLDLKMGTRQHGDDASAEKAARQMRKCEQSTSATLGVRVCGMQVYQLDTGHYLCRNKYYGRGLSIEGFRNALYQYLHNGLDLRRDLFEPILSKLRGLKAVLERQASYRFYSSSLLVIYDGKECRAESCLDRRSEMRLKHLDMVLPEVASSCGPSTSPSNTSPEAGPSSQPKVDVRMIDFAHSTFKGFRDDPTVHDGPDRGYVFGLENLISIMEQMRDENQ
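ADP-Glo luminescence measures ADP made by human IP6K1 during a 2 h RT reaction with ATP/IP6 (mix at 1.3 mM/130 uM); top library doses 57.5 and 19.1 uM final.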
KDM5B inhibitor = Primary screen for KDM5B Histone Demethylases FDH-coupled qHTS. Lysine-specific demethylase 5B (Homo sapiens), Q9UGL1. KDM5B demethylase, FDH-coupled NADH fluorescence (FDH is formaldehyde dehydrogenase). Potency, µM (series often up to 57.7 µM), most hits filed as inhibitors. 220,000 compounds, 2.6% hits. AID 1347165, 2019; active means well fitted inhibition curve with a large enough effect; inconclusive means small, poorly fitted or top-dose-only effect; inactive means no such curve, though single readings can be large or run the other way; further: potency means the concentration at half of the fitted maximal effect; 0% is about no effect; nearly all actives have a fitted effect of over 70% in size
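KDM5BΔAP (200 nM final) in 50 mM HEPES pH 7.5, 0.01% Tween-20 was preincubated 10 min at RT with compound over a concentration range. Substrate mix (H3K4me3 12.5 µM, α-KG 25 µM, Fe²⁺, ascorbate, NAD⁺, FDH) was added, and NADH fluorescence change over 30 min gave dose-response curves.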
Active calls of the source: *; i = inactive; ? = inconclusive; / = not tested or not shown; + = active, no number.

SMILES	IP6K1 inh	KDM5B inhibitor
COCCN1C(=O)c2cccn2CC1CNC(=O)NCc1ccc(OC)cc1 (stereo not drawn)	-7	i
CCOc1nccnc1NC1CCN(C(=O)Cc2cccs2)CC1	-3	32µM*
Cc1cc(C(=O)N2CCCCC2)c2c(C3CCNC3)noc2n1 (stereo not drawn)	1	89µM*
Cc1ccc(-n2nc(C)c([C@@H]3C=C[C@@H](NCc4cccc(C#N)c4)C3)c2C)cc1Cl	7	?
O=C(O)c1ccc(CN2Cc3[nH]cnc3C[C@H]2c2nc(-c3ccc(F)c(Cl)c3)no2)cc1	-5	25µM*
COc1ccc(-c2nc(NC(=O)c3cccc(OC)c3)sc2C)cc1	/	i
COc1ccc(-c2cc(N3CCCC(NC(=O)c4ccc(N(C)C)cc4)C3)n[nH]2)cc1 (stereo not drawn)	0	25µM*
Cc1cccc(-c2nnc(SCC(=O)Nc3ccc4ccccc4c3)n2N)c1	/	i
COc1ccc(C)cc1NC(=O)Cn1cc(S(=O)(=O)N2CCC(C)CC2)c2ccccc2c1=O	10	?
COc1ccc2[nH]c3c(c2c1)CCNC31CCN(Cc2scnc2C)CC1	-4	?
O=C1CCCN1CCCN1C(=O)[C@H]2CN(Cc3ccc(Cl)cc3)C[C@H]2C1=O	-2	i
C=CCn1cc2c3c(cccc31)[C@H](CC(C)C)N[C@H](C(=O)N1CCOCC1)C2	4	32µM*
Cc1ccncc1-c1c(C)nn2c1N(Cc1cccc(OC(F)(F)F)c1)CCC2	23	35µM*
CCCNC(=O)C(NC(=O)CC(C)C)C1CCN(C(=O)c2ccc(Cl)cc2)CC1 (stereo not drawn)	-6	i
Cc1cccc(NS(=O)(=O)c2nnc(NC(=O)c3cccc(C)c3)s2)c1	4	i
CC(NC(=O)Cc1ccc(F)cc1)C(=O)N1CCC2(CC1)NCCc1[nH]cnc12 (stereo not drawn)	/	i
c1cncc(-c2ccnc(NCCCn3nccc3C3CC3)n2)c1	9	28µM*
COCCOc1ccc2c(n1)CCN(C(=O)C1CC1)C2	-7	i
O=C1NCCCCCCN(Cc2ccccc2)[C@H]2CCC[C@@H]12	9	8.9µM*
COc1cc2c(cc1NS(=O)(=O)c1ccc(Br)cc1C)n(C)c(=O)n2C	-11	/
CCC(C)NC(=O)C1COC2(CCN(C(=O)c3ccc(F)cc3)CC2)N1C(=O)c1cccc(OC)c1 (stereo not drawn)	-3	i
O=C(CCNS(=O)(=O)c1ccc2c(c1)CCCC(=O)N2)NCc1ccccc1Cl	2	i
COc1ccccc1C(=O)NCc1nnc2ccc(-c3ccc(C)cc3)nn12	-2	13µM*
O=[N+]([O-])c1cccc2[nH]c(CNc3nc(N4CCOCC4)nc4c3ncn4-c3ccsc3)nc12	16	/
CCc1nc(-c2c3n(c(=O)n(CC(=O)Nc4cccc(OC)c4)c2=O)CCCCC3)no1	42	i
SMILES	IP6K1 inh	KDM5B inhibitor
CN(C)C(=O)c1ccccc1Br	/	i
CCC1CN(Cc2nc(-c3ccc(OC)cc3F)oc2C)CCN1C(C)C (stereo not drawn)	-12	?
CNC(=O)[C@@H]1CN(C(=O)c2sccc2C)C[C@H]1c1nc(COC)no1	14	i
COc1cc(F)cc(-c2cnc3[nH]cc(CC(=O)N4CCOCC4)c3c2)c1	-9	35µM*
Cn1nc(C(=O)N2CCC3(CC2)N=C(c2ccc(Br)cc2)NO3)c2ccccc21	9	i
O=C(NC1CCCN(c2nc3ncccc3o2)C1)c1cccc(Cl)c1 (stereo not drawn)	10	i
O=C(Cc1cccc(Cl)c1)NCC1COc2ncncc2C(=O)N1CC1CC1 (stereo not drawn)	-6	i
COc1ccc2cc(CN3CCC(CO)CC3)c(-c3ccc(Cl)cc3)nc2c1	-2	?
Cc1cc(CN(C)Cc2cn(-c3cccc(F)c3)nc2-c2ccc(C)o2)n[nH]1	10	25µM*
O=C(c1ccc2c(c1)C1(CCN(CC3CC3)C1)CN2Cc1ccccc1)N1CCOCC1 (stereo not drawn)	16	?
Cc1oc(-c2ccccc2)nc1CSc1nc2ccncc2[nH]1	/	i
COc1cccc(C2C3=C(CCCC3=O)Nc3c(C#N)cnn32)c1OC (stereo not drawn)	/	i
COc1ccc(C(=O)Nc2ccc3c(c2)CN(Cc2ccc(F)cc2)C(=O)C(C)O3)c(OC)c1 (stereo not drawn)	-11	32µM*
CCCc1noc(-c2cccn3c(CNC(=O)COc4cccc(C)c4)nnc23)n1	-6	?
COc1ccc(-c2nc(C3CC3)nc3c2CCN([S+](=O)([O-])c2c(C)noc2C)CC3)cc1	-6	i
O=C(NCc1c[nH]c2ncccc12)c1ccncc1	23	i
Cc1cc(=O)[nH]c(NCCNc2nccc(-c3cccnc3)n2)n1	26	32µM*
O=C(NCc1ccccc1)c1ccc2c(c1)OCCN(c1ccccc1)C2	2	?
COc1ccc(CNC(=O)c2cc3cn(C(C)C)cc3s2)cc1	-5	?
COc1ccc(-c2cc3c(=O)n(CCNC(=O)c4cccc(N(C)C)c4)ccn3n2)cc1	-13	35µM*
CCC(CC)NC(=O)c1cccc(I)c1	/	i
O=C(Nc1ccc(F)cc1)c1ccc(Cn2ccn3nc4c(c3c2=O)CCCC4)cc1	0	?
CC(C)C(=O)NC(C)C(=O)N1CCN(c2ccccn2)CC1 (stereo not drawn)	30	?
CC(Oc1ccc(C#N)cc1Cl)C(=O)Nc1ccnn1C(C)C (stereo not drawn)	/	i
O=C(NC1COC1)c1ccc2c(c1)C1(CCN(CC3CC3)C1)CN2Cc1ccccc1 (stereo not drawn)	1	35µM*
SMILES	IP6K1 inh	KDM5B inhibitor
CCc1ccc2c(CN3C(=O)C(=O)N(CC(C)C)C3=O)cc(=O)oc2c1	/	i
Cc1nc(CN2CC3(CCN(C)C3)c3cc(C(=O)NCc4cccs4)ccc32)cs1 (stereo not drawn)	6	35µM*
COc1ccc(-c2cc3c(=O)n(CCNC(=O)c4ccc(OC)nc4)ccn3n2)cc1	0	11µM*
O=C(Cc1ccccc1F)N1CCC2(CC1)CN(c1ccncn1)CC2CO (stereo not drawn)	41	i
Cc1ccc(CNC(=O)c2c(C)sc3ccn(CC(C)C)c(=O)c23)o1	-1	25µM*
COc1ccc(CCCN2C(=O)O[C@@H]3CN(c4nc(C)cc(C)n4)C[C@@H]32)cc1	8	i
CCNC(=O)CSc1nnc(-c2ccncc2)n1CC(F)(F)F	/	i
CC(C)c1nc2nccc(-c3ccccc3)n2n1	-5	28µM*
O=C(/C=C/c1cccs1)OCC(=O)c1ccccc1	/	i
O=C(Nc1cccc(C(F)(F)F)c1)c1c(Cl)cccc1Cl	/	i

Bioassay records from PubChem.
